What all share (assay): NCI-60 one-dose screen, 48 h (100 = growth as untreated, 0 = no growth, -100 = all killed)
Conditions in all cases: 10 µM unless noted

In test [1] the test system is HCT-15 colon.
Test [2] relates to HT29 colon.
Test [3] deals with SNB-75 CNS.
Test [4] deals with SNB-19 CNS.
Test [5] concerns U251 CNS.
For test [6], the system named is PC-3 prostate.
For test [7], the system named is SK-MEL-5 melanoma.
The test system of test [8] is UACC-62 melanoma.
Test [9] deals with LOX IMVI melanoma.
Test [10] has as its system SK-MEL-28 melanoma.

Molecules are shown by their SMILES. About 83,000 compounds went through this panel and 20% of them were active in at least one assay; those are over-represented in the sample as a whole.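 Note: values are percent growth. 100 is the growth of untreated cells, values between 100 and 0 indicate rising inhibition; between -100 and 0 indicates cell death.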 A number with no mark means an inactive call. Calls of active or inactive are those of the source. The calls were made as follows: active = growth percent below 10; inactive = the rest.

Regarding `COCCN(C(=O)c1ccc(F)cc1F)c1c(N)n(Cc2ccccc2)c(=O)[nH]c1=O`, the growth in [1] was 98.8%; in test [2] it was 104%; in test [3] it was 105%; in test [4], 106%; in test [5] it was 100%; in [6], 97.4%. Besides, the growth in test [7] is 108%; in test [8], 94.3%; in test [9], 99.3%; in test [10], 114%.
In the case of `O=C(N=c1oc2ccccc2cc1-c1cc2ccccc2[nH]1)c1ccc(Cl)cc1`, the growth was 25.7% in [1]; 65.7% in [2]; 53.6% in [3]; 32.6% in test [4]; 28.9% in test [5]; 27.2% in test [6]. The growth in test [7] is 96.1%; in test [8], 63.1%; in [9], 60.5%; in test [10], 95.3%.
`Cc1cc(NCc2cc(Nc3ccnc4cc(Cl)ccc34)ccc2F)nc(N2CCOCC2)n1`: the growth in [1] is 12.4%; in [2] it was 8.57% (active); in test [3], -22.2% (active); in test [4] it was 56.1%; in test [5] it was -48% (active); in test [6], 37.5%. For the same compound, the growth in test [7] is 28.4%; in test [8] it was 4.01% (active); in test [9], -78.4% (active); in [10] it was 5.36% (active).
For the compound `C[n+]1cccc(CC(=O)NO)c1`, the growth was 112% in [1]; 99.7% in [2]; 92.6% in [3]; 102% in test [4]; 87.6% in test [5]; 95.5% in test [6]. The growth was 96.4% in test [7], 92.9% in test [8], 98% in test [9] and 113% in [10].
Turning to `O=C(Nc1ccccc1)Nc1cccc(Oc2nnc(Cl)c3ccccc23)c1`, the growth in [1] was 36.4%; in test [2], 23.8%; in test [3] it was -42% (active); in [4] it was 9.64% (active); in [5], 4.84% (active); in test [6], 25.9%. The growth in [7] is 32.9%; in [8] it was 41.3%; in [9], 32.1%; in test [10] it was 44.2%.
In the case of `COc1ccc2c(c1)O/C(=C/c1ccc(OCC(=O)c3ccccc3)cc1)C2=O`, the growth in test [1] was 111%; in test [2] it was 110%; in [3], 120%; in test [4] it was 108%; in test [5], 108%; in test [6], 96.2%. Also, the growth in test [7] was 125%; in test [8] it was 96.3%; in test [9], 108%; in test [10] it was 132%.
Take `CCCCn1c(=O)c2c(nc3n2CCCN3CCc2ccc(OCC(=O)NCCN(CC)CC)cc2)n(CCCC)c1=O`: the growth in [1] is 1.38% (active); in test [2], 5.96% (active); in [3] it was 44.6%; in [4], 65.3%; in test [5], 24.6%; in [6], 47.7%. The growth is 28.3% in [7], 20.7% in test [8], 11% in [9] and -36.4% (active) in [10].
Regarding `CCc1c2c(nc3ccc(OC(=O)OCc4ccc(B5OC(C)(C)C(C)(C)O5)cc4)cc13)-c1cc3c(c(=O)n1C2)COC(=O)[C@]3(O)CC`, the growth in test [1] is 9.28% (active); in test [2], 24.8%; in test [3] it was -21.5% (active); in test [4] it was 1.62% (active); in test [5], -57.2% (active); in [6], 14.9%. Besides, the growth in test [7] is -84.2% (active); in test [8] it was -80.8% (active); in test [9], -67.8% (active); in test [10], -0.304% (active).
As to `O=C(CCCCCCSc1nc(-c2ccccc2)cc(-c2ccc(Cl)cc2)n1)NO`, the growth in test [1] is 15.6%; in [2], 4.56% (active); in [3], 17.8%; in test [4] it was 18.3%; in test [5], 0.693% (active); in test [6], 39.9%. Also, the growth in [7] is -26.9% (active); in test [8] it was -1.11% (active); in test [9] it was -78% (active); in test [10] it was 42%.
In the case of `CC(CN1CCCCC1)C(=O)c1ccccc1` (stereo not given), the growth in test [1] is 107%; in test [2], 101%; in test [3], 101%; in [4], 101%; in [5], 101%; in test [6], 95.4%. In addition, the growth in test [7] is 102%; in test [8], 104%; in [9] it was 98.3%; in [10] it was 106%.
For the compound `COC(=O)[C@]12CC[C@@H](C)[C@H](C)[C@@H]1C1=CC[C@@H]3[C@@]4(C)C(C=O)=C[C@@](C)(COC(C)=O)[C@@H]4[C@H](O)C[C@@]3(C)[C@]1(C)CC2`, the growth in test [1] is -62.7% (active); in test [2] it was -52.8% (active); in test [3], -9.48% (active); in test [4], 29.4%; in [5] it was -46.7% (active); in test [6], 8.44% (active). The growth in test [7] is -93.3% (active); in [8], -46.7% (active); in test [9], -99.1% (active); in test [10], -52.6% (active).
In the case of `CC(=O)n1c(-c2ccc(Cl)cc2)nc2c(c1=O)C(c1ccc(Cl)cc1)c1sc3c(Cl)cccc3c1O2` (stereo not given), the growth in [1] was -37.4% (active); in test [2] it was -52.4% (active); in test [3] it was -22% (active); in [4], 14.2%; in test [5], -37.7% (active); in test [6], 4.54% (active). For the same compound, the growth was -17.7% (active) in [7], 3.42% (active) in [8], -33.8% (active) in [9] and 18% in [10].
